The whole screen tested about 6,200 compounds, of which about 2,900 (47%) were called active. Rule as the data show it: active = inhibition above about 50%; inactive = the rest. The set was probably picked from earlier hits. Some of the results follow.
Experiment: Mycobacterium tuberculosis growth inhibition, primary screen (AID 1259343)
Conditions: inhibition: at 10 µM, active compounds read high; outcome: 10 uM
For `CCCc1cc(=O)[nH]c(-n2nc(C)cc2NC(=O)C2c3ccccc3Oc3ccccc32)n1`, the inhibition was 99% (active).
In the case of `CC(C)c1nc(CS(=O)(=O)c2nc3cc(Cl)ccc3s2)no1`, the inhibition was 64.2% (active).
For `C=CCNC(=S)NN=Cc1ccc2c(c1)OCCO2`, the inhibition was 23.3% (inactive).
In the case of `Cc1cc(C)cc(NC(=O)CSc2nc(=O)n3ccc(C)cc3n2)c1`, the inhibition was -10.5% (inactive).
With `CCc1c(C)nc(-c2cccc(C(F)(F)F)c2)nc1N1CCNCC1` the inhibition was 33.2% (inactive).
In the case of `O=c1c2ccccc2nnn1CSc1ccc(F)cc1`, the inhibition was 72.2% (active).
In the case of `Cc1nc(NC(=O)C2CC2)sc1Cc1ccccc1Cl`, the inhibition was 32.1% (inactive).
In the case of `COc1ccc2cc(C3CN(CCC(F)(F)C(F)F)CCO3)ccc2c1` (stereo not drawn), the inhibition was 42.7% (inactive).
For `O=C(c1ccco1)N1CCC(CCc2ccc(-c3ccccc3)cc2)CC1`, the inhibition was 81% (active).
With `COC(=O)c1sc(NC(=O)CCCl)c(C(=O)OC)c1C` the inhibition was 101% (active).
With `O=C(Nc1ncccc1OCC1CCCCC1)c1cscn1` the inhibition was 55.5% (active).
With `COc1cccc(OCCN2CCN(c3ncnc4sc5c(c34)CCCC5)CC2)c1` the inhibition was 36.6% (inactive).
For `CC(C)c1cc(C(=O)N2CCCC(C(=O)Nc3cccc(-c4ccc(F)cc4)c3)C2)on1` (stereo not drawn), the inhibition was 83.1% (active).
With `Cc1cc(=O)[nH]c(-n2nc(C)cc2NC(=O)c2cccc3ccccc23)n1` the inhibition was 101% (active).
With `Cc1cc(=O)[nH]c(-n2nc(C)cc2NC(=O)c2ccc(-c3ccccc3)cc2)n1` the inhibition was 100% (active).
In the case of `CC(C)NC(=S)NN=Cc1cccs1`, the inhibition was 100% (active).
With `Clc1ccc(Cn2ncc3c(Nc4ccc(Cl)cc4)ncnc32)cc1` the inhibition was 9.84% (inactive).
For `COc1ccccc1N1CCN(Cn2nc(C3COc4ccccc4O3)oc2=S)CC1` (stereo not drawn), the inhibition was 49.9% (inactive).
In the case of `c1ccc2c(c1)oc1c(NCC3CCCCC3)ncnc12`, the inhibition was 23.3% (inactive).
In the case of `COc1ccc(NC(=O)CSCc2ccccn2)cc1OC(F)F`, the inhibition was 17.9% (inactive).
In the case of `O=C(CC1SC(=NCc2ccco2)NC1=O)Nc1ccc(OC(F)(F)F)cc1` (stereo not drawn), the inhibition was 21.7% (inactive).
With `COc1ccc(NC(=O)c2c[nH]c3c(c(C)nn3-c3ccccc3)c2=O)cc1` the inhibition was 67.8% (active).
With `Cc1nc(C)c(-c2ccc(SCc3c(F)cccc3Cl)nn2)s1` the inhibition was 69.8% (active).
In the case of `CCCc1cc(=O)[nH]c(-n2nc(C)cc2NC(=O)c2cccc(F)c2)n1`, the inhibition was 100% (active).
In the case of `CCCc1cc(=O)[nH]c(SCCOc2ccc(OCC)cc2)n1`, the inhibition was -6.11% (inactive).
In the case of `NNc1ccc2c(Cl)cc(Cl)c(O)c2n1`, the inhibition was 99.5% (active).
In the case of `O=c1oc2ccccc2c(O)c1C(c1ccc2c(c1)OCO2)c1c(O)c2ccccc2oc1=O`, the inhibition was 54.4% (active).
For `Clc1ccc(CCCc2nc3ccc(Cl)cc3[nH]2)c(Cl)c1`, the inhibition was 99.6% (active).
In the case of `COc1ccc(C(N)c2csc(Nc3nncc4ccccc34)n2)cc1` (stereo not drawn), the inhibition was 57.6% (active).
For `Nc1ccc2oc(-c3cc(F)c(F)cc3Cl)nc2c1`, the inhibition was -28% (inactive).
For `CC(C)c1ccc(-c2nnn(CC(=O)NC(C)(C)C)n2)cc1`, the inhibition was 4.54% (inactive).
In the case of `Fc1ccc(CN2CCC(Cc3ccc(-c4ccccc4)cc3)CC2)cc1C(F)(F)F`, the inhibition was 59% (active).
In the case of `O=C1c2cccc([N+](=O)[O-])c2C(=O)N1CNc1ccc(Cl)c(Cl)c1`, the inhibition was 45.5% (inactive).
For `C=C(C)C1Cc2c(ccc(C(=O)O)c2O)O1` (stereo not drawn), the inhibition was 48.9% (inactive).
With `O=C(NC1CC1)c1ccc(Oc2ccc(Br)cc2)nc1` the inhibition was 16.1% (inactive).
For `Cc1cc(=O)[nH]c(-n2nc(C3CC3)cc2NC(=O)c2cccs2)n1`, the inhibition was 100% (active).
In the case of `COc1ccc(Cl)cc1C(=O)Nc1cc(C)nn1-c1nc2c(c(=O)[nH]1)CCC2`, the inhibition was 95.5% (active).
For `COc1cccc(CC2(C(=O)O)CCN(c3ccc(Cl)cn3)CC2)c1`, the inhibition was 90.8% (active).
With `O=S(=O)(NCCCC1CCCCC1)N1CCCCCC1` the inhibition was 26.3% (inactive).
For `CC(C)(C)c1nc(COc2cccc3c2CCCC3O)no1` (stereo not drawn), the inhibition was 5.49% (inactive).
For `Nc1ccc2c(c1)-c1ccccc1C2`, the inhibition was -7.01% (inactive).
For `Cc1cccc2cc(C(=O)N3C[C@H]4CC=CC[C@H]4C3)oc12`, the inhibition was 72.4% (active).
With `CCCCS(=O)(=O)N(C)Cc1ccc(-c2ccc(Br)cc2)o1` the inhibition was 83.2% (active).
In the case of `CCOc1ccc(-c2ccnc(N3CCN(C(=O)C(=O)OC)CC3)n2)cc1`, the inhibition was 53.2% (active).
In the case of `Cc1ccc(C2=NC(=Cc3ccco3)C(=O)O2)cc1C`, the inhibition was -7.96% (inactive).
In the case of `Fc1ccccc1OCC1CCCN(Cc2nc(CC3CC3)no2)C1` (stereo not drawn), the inhibition was 19.6% (inactive).
For `CC(C)c1cc(=O)n2[nH]cc(-c3ccccc3)c2n1`, the inhibition was -1.37% (inactive).
For `CCCNC(=O)CN1CCc2cc(Br)ccc21`, the inhibition was 74.1% (active).
In the case of `Cn1nnc2c(=O)n(Cc3ccc(C(F)(F)F)cc3)cnc21`, the inhibition was 45.7% (inactive).
With `CSc1ccc(-c2nc(CN3CCN(c4cnccn4)CC3)c(C)o2)cc1` the inhibition was “inactive”.
With `N#CCSc1nnc(-c2ccc3c(c2)OCO3)o1` the inhibition was 97.5% (active).
With `Cc1ccc(-c2cc(C(=O)N(CCN(C)C)Cc3ccccc3)n(-c3ccccc3)n2)cc1C` the inhibition was 27.2% (inactive).
For `CCCc1cc(=O)[nH]c(-n2nc(C)cc2NC(=O)Cc2ccc(OCC)cc2)n1`, the inhibition was -19.4% (inactive).
For `Nc1cnn(Cc2ccc(Br)cc2)c1`, the inhibition was 94.8% (active).
With `COc1cccc2c1OC(c1ccccn1)N1N=C(c3ccccc3)CC21` (stereo not drawn) the inhibition was -22.4% (inactive).
In the case of `CCC(=O)c1ccc(OCc2cc(-c3ccccc3)on2)cc1`, the inhibition was 92.5% (active).
In the case of `Cc1ccc(F)cc1NC(=O)CN(C)Cc1ccccc1F`, the inhibition was 86.7% (active).
For `CCc1cc(=O)[nH]c(-n2nc(C)cc2NC(=O)c2ccccc2[N+](=O)[O-])n1`, the inhibition was 101% (active).
For `CC(C)=CCN1N=C(c2ccccc2)C(O)O1` (stereo not drawn), the inhibition was 86% (active).
For `CC(C)CCNC(=O)c1csc(-c2ccccc2)n1`, the inhibition was -48.7% (inactive).
In the case of `CC(=O)N1CCC(NC(=O)c2ccc(Oc3ccccc3)cc2)CC1`, the inhibition was 16.9% (inactive).
In the case of `COC(=O)c1ccc(OCCCCOc2ccccc2OC)cc1`, the inhibition was 80.9% (active).
In the case of `CC1CC1c1ccc(/C=C2/SC(N)=NC2=O)o1` (stereo not drawn), the inhibition was 5.99% (inactive).
With `Nc1ncc(CN2CCCC(C(=O)Nc3ccc(-c4ccco4)cc3)C2)cn1` (stereo not drawn) the inhibition was “inactive”.
For `Nc1nc(-c2ccc(Oc3ccccc3)cc2)cs1`, the inhibition was 17.5% (inactive).
With `CCCc1cc(=O)[nH]c(-n2nc(C)cc2NC(=O)C23CC4CC(CC(C4)C2)C3)n1` the inhibition was 100% (active).
In the case of `O=C(Nc1cc(F)ccc1F)c1ccc(NC(=O)C2CC2)s1`, the inhibition was 23.9% (inactive).
For `COc1cccc(Nc2nc(C(N)CCc3ccccc3)cs2)n1` (stereo not drawn), the inhibition was 82.2% (active).
In the case of `O=C1C(=Cc2ccc(Br)s2)CCc2ccccc21`, the inhibition was 0.54% (inactive).
In the case of `COCC(=O)N1CCC(C(=O)Nc2ccc(Oc3ccccc3F)cc2)CC1`, the inhibition was “inactive”.
In the case of `BrC12CC3CC(C1)CC(c1nnc(-c4ccco4)o1)(C3)C2`, the inhibition was 23.4% (inactive).
In the case of `CCOC(=O)Cc1cc(=O)n2[nH]c(-c3ccccc3)c(-c3ccccc3)c2n1`, the inhibition was 40.6% (inactive).
For `NC(=S)NN=Cc1ccc(C2C=CCC2)s1` (stereo not drawn), the inhibition was 84.9% (active).
For `Cc1cccc2sc(NC(=O)C3CC4CCC3C4)nc12` (stereo not drawn), the inhibition was 85.8% (active).
In the case of `N#CCOc1ccc(CNc2ncc(Br)cn2)cc1`, the inhibition was 33.8% (inactive).
With `CC(C)(C)C(=O)NC(=S)NCc1ccccc1` the inhibition was 87% (active).
With `Cc1ccc(NNC2CC(=O)N(N(C)C)C2=O)cc1` (stereo not drawn) the inhibition was 78.2% (active).
With `O=[N+]([O-])c1ccc(Oc2ccc(-c3ccccc3)cc2)cc1` the inhibition was -41% (inactive).
For `CC1CC(C)(C)CC2(C1)NC(=O)N(c1ccccc1)N2` (stereo not drawn), the inhibition was 86.8% (active).
For `CC(C)(C)CC(C)(C)c1ccc(O)c(Cc2ccc(Cl)cc2Cl)c1`, the inhibition was 72.6% (active).
In the case of `CC(Oc1ccc2cc(Br)ccc2c1)C(=O)NC(N)=O` (stereo not drawn), the inhibition was 80.7% (active).
In the case of `CC(C)c1cc(=O)[nH]c(-n2nc(-c3cccs3)cc2NC(=O)COc2ccccc2F)n1`, the inhibition was 100% (active).
With `Brc1ccc(NCc2cccs2)cc1` the inhibition was 6.27% (inactive).
For `Nc1nc(-c2cccs2)cs1`, the inhibition was 76% (active).
With `CCOC(=O)C1(Cc2ccc(Cl)cc2)CCN(Cc2cccc3nonc23)CC1` the inhibition was 78.1% (active).
For `O=C(O)C1CCCN1S(=O)(=O)c1cccs1` (stereo not drawn), the inhibition was -0.47% (inactive).
For `O=C(NCCc1ccc(C(F)(F)F)cc1)NCCc1cccs1`, the inhibition was 31.3% (inactive).
In the case of `Fc1cccc2sc(Nc3nnc(-c4cccs4)o3)nc12`, the inhibition was 101% (active).
With `Brc1ccc(-c2ccc(C=NNC3=NCCCCC3)o2)cc1` the inhibition was 92.4% (active).
With `Cc1nn(C)cc1CN(C)C(=O)c1cccc(Cl)c1` the inhibition was 101% (active).
For `Cc1nc(NCCNC(=O)Nc2ccc(F)c(Cl)c2)cc(N2CCCC2)n1`, the inhibition was 58.8% (active).
In the case of `COc1cc(C(=O)Nc2cc(C3CC3)nn2-c2nc(C)c(C)c(=O)[nH]2)cc(OC)c1OC`, the inhibition was 100% (active).
For `Cc1nc2scc(-c3cccs3)c2c(=O)n1-n1cccc1`, the inhibition was 87.8% (active).
In the case of `Cc1ccc(C(=O)Nc2ccc(OCC#N)cc2)cc1C`, the inhibition was 22% (inactive).
For `O=[N+]([O-])c1cc(NS(=O)(=O)c2cc(Cl)cc(Cl)c2)ccc1Cl`, the inhibition was 21.6% (inactive).
In the case of `CCc1cccc2c(C(=O)CSc3nnc(-c4cccnc4)o3)c[nH]c12`, the inhibition was 63.8% (active).
With `Cc1cc(C)c(-c2nc3cc(NC(=O)c4cccs4)ccc3o2)c(C)c1` the inhibition was 42.8% (inactive).
In the case of `Cc1cccc(-n2ncc3c(=O)[nH]c(-n4nc(C)cc4N)nc32)c1`, the inhibition was 102% (active).
In the case of `Cc1ccc(-n2nc3c(c2NC(=O)/C=C\c2ccccc2)CSC3)cc1`, the inhibition was 84% (active).
For `CS(=O)(=O)Nc1cc(Cl)ccc1Sc1ccc(F)cc1`, the inhibition was 76.2% (active).
With `COc1ccc(-c2ccc(NC(=O)c3cccnc3)c(C)c2)c(OC)c1OC` the inhibition was 40.8% (inactive).
With `Cc1cc(=O)[nH]c(-n2nc(C)cc2NC(=O)c2cc(C)oc2C)n1` the inhibition was 90.8% (active).
For `COCCN=c1scc(-c2ccc(OC(F)F)cc2)n1N=Cc1ccc(OC)cc1`, the inhibition was 63.2% (active).
